This note sets out measurements from PubChem BioAssay (NCATS).

Assay [1] in a line: qHTS Assay for Identifying Gametocytocidal Compounds (AID 743244; active = well fitted curve in the direction sought with a large enough effect; an effect the other way counts as inactive or inconclusive;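 note: % is set by controls: 0 for no effect and ±100 for the full control effect; actives lower the fluorescent signal which means gametocytes are killed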). Particulars: P. falciparum 3D7 stage III-V gametocytes, alamarBlue, 72 h; max response: stronger effect = lower value. An outline of the steps: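 Viability read-out was resazurin reduction (alamarBlue, 24 h) measured at Ex 525/Em 598 nm. Beforehand, late-stage (III-V) 3D7 P. falciparum gametocytes at 20,000 cells/well were incubated with compound 72 h at 37C under 5% CO2.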

Assay [2] can be described thus: qHTS profiling of the MIPE4 collection as inhibitors of Plasmodium falciparum (3D7) proliferation (AID 743344).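 Note: scaled between DMSO vehicle wells and 0.29 µM artemisinin as full inhibition.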 Particulars: P. falciparum 3D7 in erythrocytes, SYBR Green DNA fluorescence, 72 h; at 28.5 µM (top of the series) unless noted. In outline: (§1)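 Erythrocytes infected with P. falciparum (0.3% parasitemia, 2.5% hematocrit) incubated with compounds 72 h at 37 C, 5% CO2. Lysis with saponin/Triton buffer containing SYBR Green I, overnight at room temperature in the dark; DNA fluorescence (485/535 nm) normalised to 0.29 uM artemisinin and DMSO.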

Assay [3] is described as follows: qHTS profiling of the MIPE4 collection as inhibitors of Plasmodium falciparum (DD2) proliferation (AID 743345). Particulars: P. falciparum Dd2 in erythrocytes, SYBR Green DNA, 72 h; at 28.5 µM (top of the series) unless noted. An outline of the steps: as §1
Assay [4] is described as follows: qHTS assay for small molecule agonists of the antioxidant response element (ARE) signaling pathway measured by Nrf2-dependant transcriptional activity (AID 720636; active = well fitted curve in the direction sought with a large enough effect in the repeat runs; an effect the other way counts as inactive or inconclusive;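 note: HepG2 cells with an ARE-driven luciferase reporter; % of control where 0% means no effect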). In outline:
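In HepG2 cells engineered with an Nrf2-responsive luciferase gene, ARE induction was quantified as luminescence after 16 hr compound treatment at 37 C.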

Assay [5] is described as follows: qHTS assay for cell viability of HEK293 cells (AID 743288; active = well fitted curve in the direction sought with a large enough effect; an effect the other way counts as inactive or inconclusive; note: nearly all actives have a fitted effect of over 50% in size; note: potency is the fitted concentration of half-maximal effect; for max response: % is set by controls: 0 for no effect and ±100 for the full control effect). Particulars: ATP luminescence (CellTiter-Glo), 18 h; max response: stronger effect = lower value. In outline: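 HEK293 parental, 2,000 cells/well; ≥5 h pre-incubation 37 C; pintool compound addition; 18 h, 37 C; CellTiter-Glo 30 min RT; luminescence read.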
The nature of assay [6]: qHTS assay for small molecule antagonists of the retinoid-related orphan receptor gamma (ROR-gamma) signaling pathway - cell viability counter screen (AID 720652; active = well fitted curve in the direction sought with a large enough effect in the repeat runs; an effect the other way counts as inactive or inconclusive;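 note: compound exposure lasted 16 hr before ATP read; % is set by controls: 0 for no effect and ±100 for the full control effect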). In outline: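 Cytotoxicity is quantified via intracellular ATP (CellTiter-Glo luminescence) in doxycycline-induced CHO ROR response element-luciferase reporter cells treated with compound for 16 hr at 37 C, 5% CO2.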

A short description of assay [7]: qHTS assay for small molecule agonists of the antioxidant response element (ARE) signaling pathway measured by Nrf2-dependant transcriptional activity - cell viability counter screen (AID 720653; active = well fitted curve in the direction sought with a large enough effect in the repeat runs; an effect the other way counts as inactive or inconclusive; note: % is set by controls: 0 for no effect and ±100 for the full control effect). To be noted: ARE-bla HepG2 viability, CellTiter-Glo ATP luminescence, 16 h; max response: stronger effect = lower value. An outline of the steps:
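ARE-bla HepG2 cells (2,000/well) rested 5 hrs at 37C/5% CO2, then exposed to compounds in DMSO for 16 hrs. Viability was read in the same wells as intracellular ATP by luminescence, 30 min at room temperature after reagent addition.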

Assay [8] in a line: qHTS assay for cell viability of the p53RE-bla HCT-116 cell line (AID 743292; active = well fitted curve in the direction sought with a large enough effect; an effect the other way counts as inactive or inconclusive; note: % is set by controls: 0 for no effect and ±100 for the full control effect; nearly all actives have a fitted effect of over 55% in size). An outline of the steps:
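Intracellular ATP of p53RE-bla HCT-116 cells measured by luciferase luminescence following 16 h compound incubation at 37 C; DMSO-only wells served as vehicle controls.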

Assay [9] can be described thus: qHTS profiling for inhibitors of Plasmodium falciparum (3D7) proliferation (AID 743322).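 Note: infected erythrocytes exposed to compound for 72 h before lysis; 100% = DMSO vehicle wells and 0% = 0.29 µM artemisinin.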 Particulars: P. falciparum 3D7 proliferation; at 28.7 µM (top of the series). An outline of the steps:
as §1

A short description of assay [10]: qHTS profiling for inhibitors of Plasmodium falciparum (DD2) proliferation (AID 743323). Particulars: lower = more inhibition; at 28.7 µM (top of the series). In outline:
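1536-well qHTS; infected RBCs 0.3% parasitemia/2.5% Hct final; cpd 72 h 37 C 5% CO2; lysis buffer + SYBR Green I, o/n RT dark; FI 485/535; norm. to 0.29 uM artemisinin and DMSO, plate-stack corrected.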

Structures are written as SMILES. Where “and” joins values, the source holds several entries; their conditions need not be identical. Equal entries are not always repeated. Records with an inconclusive call do not appear. Calls of active or inactive are those of the source. Unless noted, the rule behind the calls is not given here.

With `C[C@@H](CN1CC(=O)NC(=O)C1)N1CC(=O)NC(=O)C1`, in [1], the max response was 9.49% (inactive). The compound further displayed a parasite growth, % of DMSO control in assay [2] of 74.5%. For the same compound, in assay [3], the parasite growth remaining, % of DMSO control (lower = more inhibition) was determined as 88.1%.

Regarding `COc1cccc(N(C)C(=S)Oc2ccc3c(c2)CCCC3)n1`, the max response in assay [1] is -0.766% (inactive). Besides, the parasite growth, % of DMSO control in assay [2] was found to be 47.9%. In [3], the parasite growth remaining, % of DMSO control (lower = more inhibition) amounted to 82.7%.

In the case of `CCc1c2c(nc3ccc(OC(=O)N4CCC(N5CCCCC5)CC4)cc13)-c1cc3c(c(=O)n1C2)COC(=O)[C@]3(O)CC`, the max response in assay [1] was 2.43% (inactive). The compound further gave a parasite growth, % of DMSO control in [2] of 66.3%. Also, in [3], the parasite growth remaining, % of DMSO control (lower = more inhibition) is 59.3%.

As to `CC(=O)Oc1ccccc1C(=O)Nc1ncc([N+](=O)[O-])s1`, the result in [4] was inactive. In addition, in assay [5], the Potency is 28.2 µM (active). Further, the parasite growth, % of DMSO control in [2] is 4.65% [at 57.5 µM]. In addition, the parasite growth remaining, % of DMSO control (lower = more inhibition) in [3] stood at 8.2% [at 57.5 µM].

Take `CC(C)(C#N)c1cc(Cn2cncn2)cc(C(C)(C)C#N)c1`: in assay [1], the max response was 7.01% (inactive). In [2], this compound had a parasite growth, % of DMSO control of 89.6%. Further, in assay [3], the parasite growth remaining, % of DMSO control (lower = more inhibition) was 91.9%.

On to `O=C(O)c1cccnc1`, for which the max response in assay [1] was 3.31% (inactive). This compound also returned a parasite growth, % of DMSO control in [2] of 91.9%.

For `C[C@]12C=CC(=O)C=C1CC[C@@H]1[C@@H]2C(=O)C[C@@]2(C)[C@H]1CC[C@]2(O)C(=O)CO`, in assay [4], the result was inactive. The Potency result in assay [6] and in [8] was “inactive” throughout. Moreover, the figures for the max response in assay [7], in assay [1] and in assay [5] were 1.48% (inactive), 18% (inactive) and 0.765% (inactive), respectively. In [3], the parasite growth remaining, % of DMSO control (lower = more inhibition) is 95.7% [at 9.64 µM].

In the case of `CCn1cc(C(=O)O)c(=O)c2cc(F)c(N3CCNCC3)cc21`, the max response in [1] is 1.43% (inactive) and -0.58% (inactive).

Regarding `CN1CCN(c2c(F)cc3c(=O)c(C(=O)O)cn(CCF)c3c2F)CC1`, the max response in assay [1] was 1.63% (inactive). This compound also had a parasite growth, % of DMSO control in assay [2] of 86.6%. Besides, the parasite growth remaining, % of DMSO control (lower = more inhibition) in assay [3] amounted to 95.4%.

With `NC(=O)N1c2ccccc2CC(=O)c2ccccc21`, the max response in assay [1] was 34.3% (inactive). Also, the parasite growth, % of DMSO control in assay [2] is 92.2%. For the same compound, the parasite growth remaining, % of DMSO control (lower = more inhibition) in [3] stood at 96.7%.

In the case of `COc1ncnc(NS(=O)(=O)c2ccc(N)cc2)c1OC`, the max response in assay [1] was -8.03% (inactive). Besides, in assay [9], the remaining parasite growth % (stronger effect = lower value) is 82.4%. For the same compound, in [10], the activity, percent of control was 85.3%. Moreover, the parasite growth, % of DMSO control in assay [2] was found to be 170%. Further, the parasite growth remaining, % of DMSO control (lower = more inhibition) in [3] was 105%.

Regarding `COc1cnc(NS(=O)(=O)c2ccc(N)cc2)nc1`, the max response in assay [1] was 7.05% (inactive). The compound also returned a parasite growth, % of DMSO control in assay [2] of 87.5%. For the same compound, the parasite growth remaining, % of DMSO control (lower = more inhibition) in assay [3] was determined as 95.4%.

Regarding `CS(=O)(=O)c1ccc([C@@H](O)[C@@H](CO)NC(=O)C(Cl)Cl)cc1`, the max response in [1] was 8.86% (inactive). Besides, the parasite growth, % of DMSO control in [2] came to 40.4%. In addition, the parasite growth remaining, % of DMSO control (lower = more inhibition) in assay [3] came to 51.5%.

On to `COc1ccc2cc3[n+](cc2c1OC)CCc1cc2c(cc1-3)OCO2`, for which, in [4], the call was inactive. Also, the Potency entry in assay [6] and in [8] was “inactive” each time. Besides, the max response in assay [7] is -27.8% (inactive); in assay [5], -16% (inactive). The compound further gave a parasite growth, % of DMSO control in assay [2] of 5.45%. The parasite growth remaining, % of DMSO control (lower = more inhibition) in [3] came out at 6.26%.

As to `CN1CCCC(n2nc(Cc3ccc(Cl)cc3)c3ccccc3c2=O)CC1` (stereo not drawn), in assay [1], the max response is 32.9% (inactive). In assay [2], the parasite growth, % of DMSO control is 5.72%. In addition, the parasite growth remaining, % of DMSO control (lower = more inhibition) in assay [3] was 14%.
